Most compounds without a hit are left out; they make up all but 8.3% or so of the library.
FBPA Giardia inh: inhibitors of Giardia lamblia fructose-1,6-bisphosphate aldolase | A8B2U2 | purified Giardia FBPA | Potency, µM (top dose mostly 59.6 µM), without a hit: top-dose activity, negative = inhibition, most hits filed as inhibitors | 290,000 compounds, 0.71% hits; note: potency is the fitted concentration of half-maximal effect; nearly all actives have a fitted effect of over 55% in size
Target sequence (A8B2U2 whole entry, looked up): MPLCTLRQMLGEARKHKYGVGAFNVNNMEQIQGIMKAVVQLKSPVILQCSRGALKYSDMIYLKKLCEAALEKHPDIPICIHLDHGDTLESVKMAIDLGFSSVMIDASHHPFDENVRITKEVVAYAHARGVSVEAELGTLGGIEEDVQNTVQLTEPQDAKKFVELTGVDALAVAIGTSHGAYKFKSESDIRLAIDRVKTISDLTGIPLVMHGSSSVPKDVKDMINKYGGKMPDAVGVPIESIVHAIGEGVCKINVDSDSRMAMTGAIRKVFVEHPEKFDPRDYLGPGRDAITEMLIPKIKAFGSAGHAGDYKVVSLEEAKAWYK
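40 nM FBPA preincubated 10 min at RT with compound (up to 57.5 uM final), then substrate plus GAPDH/TPI/NAD/arsenate coupling and diaphorase/resazurin added. Fluorescence read after 20 min at RT, 525/598 nm.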
HCMV inh: blocks human cytomegalovirus replication; 410,000 compounds, 4.5% hits; HFF cells, HCMV-luciferase reporter, 72 h; hits give low values; activity change, negative = inhibition, % at 57.5 µM; in the data active = activity change below about -60%; inconclusive = no clear call, values can overlap the other calls; inactive = above about -39%
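Human foreskin fibroblasts infected with luciferase-reporter HCMV at MOI 1 PFU/cell, compounds at two doses. Luciferase measured 72 h post infection; normalized to buffer-only basal and Salinomycin (10uM) controls.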
LASV entry inh: Lassa virus entry inhibition. Lassa virus pseudotype entry inhibition, cell reporter. Potency, µM (series often up to 37.9 µM), without a hit: top-dose activity change, negative = inhibition, usual class: inhibitors. 300,000 compounds, 1.2% hits. AID 540256; calls by dose curve; tested in HEK293 cells; note: potency is the fitted concentration of half-maximal effect; nearly all actives have a fitted effect of over 50% in size
HCV inhibitor: inhibitors of hepatitis C virus infection; Huh7.5.1 HCVcc-Cre infection, luciferase reporter, 44 h; Potency, µM (titrated, usually from 41.8 µM), without a hit: at the top dose activity change, negative = inhibition, hits mostly inhibitors; 340,000 compounds, 3.4% hits; note: potency is the fitted concentration of half-maximal effect
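1,000 cells/well; 4 h culture; + compound; + HCVcc-Cre (~0.5 moi); 44 h; luciferase substrate, RT 15 min; read 15 sec.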
FMDV antiviral: antivirals against foot and mouth disease virus; AID 1159524; FMDV antiviral cell-based qHTS; Potency, µM (doses to about 57.9 µM), for inactives: top-dose activity change, negative = inhibition, most hits filed as inhibitors; 410,000 compounds, 1.2% hits; calls by dose curve; tested in HEK293T cells; note: read-out not given here; potency is the fitted concentration of half-maximal effect; nearly all actives have a fitted effect of over 45% in size
Marburg entry inh: inhibitors of Marburg virus binding or cell entry; Potency, µM (highest dose often 37.8 µM), for the others: at the highest dose activity change, negative = inhibition, usual class: inhibitors; Marburg virus pseudotyped entry inhibition, cell reporter; 300,000 compounds, 1.8% hits; AID 540276; calls by dose curve; tested in HEK293 cells; note: potency is the fitted concentration of half-maximal effect
* marks the source's active call; other numbers are inactive results; [ ] = another dose, or the depositor's remark. Unless noted, calls come from the whole dose curve; as a rule, active = well fitted curve in the direction sought with a large enough effect; inconclusive = small, poorly fitted or top-dose-only effect, or another doubt; inactive = no such curve, though single readings can be large; an effect the other way counts as inactive or inconclusive. % is set by controls: 0 for no effect and ±100 for the full control effect.

`c1csc(C2=Nn3c(nnc3-c3ccncc3)SC2)c1` gave HCMV inh -81.4*, LASV entry inh -3.5%, HCV inhibitor -15.8%, FMDV antiviral -18.0% and Marburg entry inh -25.9%.
CCn1ncc(CN2CCCC(C(=O)Nc3cccc(-c4cc5ccccc5[nH]4)c3)C2)c1C (centres undefined) was read as FBPA Giardia inh -1.7%, HCMV inh inconclusive, LASV entry inh 12.6µM*, HCV inhibitor inconclusive, FMDV antiviral inconclusive and Marburg entry inh inconclusive.
Screening CCOC(=O)CC1(O)CSc2nc(N)cc(=O)n21 (centres undefined) returned HCMV inh -76.5*.
Screening Cc1cc(Nc2cccc(F)c2)nc(NCc2ccccc2)n1 returned FBPA Giardia inh -7.5%, HCMV inh 9.7, LASV entry inh inconclusive, HCV inhibitor inconclusive, FMDV antiviral inconclusive and Marburg entry inh inconclusive.
COc1ccccc1CC(=O)N1CCN(c2ccc([N+](=O)[O-])cc2)CC1 was read as FBPA Giardia inh 0.6%, HCMV inh inconclusive, HCV inhibitor 6.31µM* and FMDV antiviral inconclusive.
O=C1NC(Cc2ccc(O)cc2)c2nc3cc(F)ccc3c(=O)n2-c2cc(Cl)ccc21 (centres undefined) was read as HCMV inh 13.8 and HCV inhibitor 0.2%.
Screening CC1CCN(CCCOc2ccc(Cl)cc2Br)CC1 returned FBPA Giardia inh inconclusive, HCMV inh -6.6, LASV entry inh -14.7%[46.1 µM], HCV inhibitor -13.2%, FMDV antiviral 5.5% and Marburg entry inh inconclusive.
CCCCNc1cc(C)nc(NCc2ccccc2)n1 was read as FBPA Giardia inh 9.1%, LASV entry inh 11.2µM*, HCV inhibitor inconclusive, FMDV antiviral inconclusive and Marburg entry inh 11.2µM*.
For CCCCCCCCCCCCCCCC[N+](C)(C)CCl the results were HCMV inh inconclusive, LASV entry inh 6.5%, HCV inhibitor 12.0%, FMDV antiviral -21.0% and Marburg entry inh 14.8%.
COc1ccc(Cl)cc1NC(=O)CSc1nnc2[nH]c(=O)cc(-c3ccccc3)n12 was read as HCMV inh 8.6, LASV entry inh 0.9%[46.1 µM] and FMDV antiviral 10.9%.
Screening COc1ccc(-c2noc(N3CCC(C(=O)Nc4ccccc4Cl)CC3)n2)cc1 returned FBPA Giardia inh -2.3%, HCMV inh -8.6, HCV inhibitor -4.0% and FMDV antiviral inconclusive.
Screening COc1ccc(CNC(=S)N/N=C(/C)c2ccccc2)cc1 returned FBPA Giardia inh -2.6%, HCMV inh -1.8, LASV entry inh 14.1µM*, HCV inhibitor 0.6%, FMDV antiviral 20.8% and Marburg entry inh inconclusive.
O=C1c2ccccc2CCC1CNCCc1ccc(O)cc1 (centres undefined) was read as FMDV antiviral -6.8%.
`CN(CC(=O)Nc1ccc(Cl)cc1)c1ccc(S(=O)(=O)N2CCCCC2)cc1[N+](=O)[O-]` gave FBPA Giardia inh -7.2%, HCMV inh -67.7*, LASV entry inh inconclusive, HCV inhibitor 12.6µM*, FMDV antiviral inconclusive and Marburg entry inh inconclusive.
`CCCCC/C=C\C/C=C\C/C=C\CCCCC(=O)NCCCC(=O)O` gave FBPA Giardia inh 6.9%.
COc1ccccc1C(=O)Nc1ccc(S(=O)(=O)N2CCCC2)cc1 was read as FBPA Giardia inh -0.5%, HCMV inh -8.7, LASV entry inh -2.5%, HCV inhibitor -3.6%, FMDV antiviral -20.8% and Marburg entry inh 2.2%.
Screening C/C(=N\NC(=O)CO/N=C(\C)c1cccs1)c1ccc(N)cc1 returned FBPA Giardia inh -0.4%, HCMV inh -31.4, HCV inhibitor -19.0% and FMDV antiviral -2.0%.
For CC(C)(C)c1ccc(-n2ncc3c2CCCC3NC(=O)C2(C(N)=O)CC2)cc1 (centres undefined) the results were FBPA Giardia inh 13.2%, HCMV inh -95.7*, HCV inhibitor inconclusive and FMDV antiviral inconclusive.
For CCCCCCNC(=O)O[C@H]1Cn2c(=O)n(CCCCCC)c(=O)n2[C@@H]2CN(S(=O)(=O)c3ccc(C)cc3)C[C@]12O the results were HCMV inh -102.6* and FMDV antiviral inconclusive.

Bioassay records (PubChem BioAssay)
